Source: the supplement of paper PMC12645437, “Orthogonal IMiD-Degron Pairs Induce Selective Protein Degradation in Cells” (ACS Chemical Biology, 2025)
The full ranking holds about 8,300 sequences; the median of “log2 fold change of degron read counts, EGFP-low vs EGFP+ sorted cells (limma voom), compound-induced degradation” is about -1.1, and the highest 2% start at about 3.2. The sample holds the highest values, similar sequences and a random draw of the others, so the mix is not that of the screen.

T1: CRBN, Q96SW2
T1 chain: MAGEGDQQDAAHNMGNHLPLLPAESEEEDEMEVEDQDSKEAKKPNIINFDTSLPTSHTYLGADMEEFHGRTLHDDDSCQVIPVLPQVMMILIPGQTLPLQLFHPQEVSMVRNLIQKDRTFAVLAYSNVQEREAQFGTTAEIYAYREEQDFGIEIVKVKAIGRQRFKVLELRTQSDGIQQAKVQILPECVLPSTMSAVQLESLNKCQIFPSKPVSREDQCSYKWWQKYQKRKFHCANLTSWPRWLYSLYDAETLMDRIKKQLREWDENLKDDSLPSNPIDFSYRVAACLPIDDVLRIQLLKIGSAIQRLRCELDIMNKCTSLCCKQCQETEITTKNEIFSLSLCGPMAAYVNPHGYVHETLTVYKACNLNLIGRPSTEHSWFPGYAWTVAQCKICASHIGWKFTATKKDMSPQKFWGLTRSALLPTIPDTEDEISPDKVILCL


Molecular target: T1, CRBN, Q96SW2
Assay: log2 fold change of degron read counts, EGFP-low vs EGFP+ sorted cells (limma voom), compound-induced degradation; higher = more compound-induced degradation of the degron-EGFP fusion; degrons are variants of IKZF1/3 zinc finger 2; compound dose not given here
Conditions: Jurkat, 18 h
[1] = compound: compound 19 (5-tert-butyl-thalidomide)
[2] = compound: compound 22 (5-morpholino-thalidomide)
[3] = compound: compound 33 (diphenyl IMiD analogue)
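Note: pooled lentiviral library of zinc finger degron-EGFP fusions in mCherry-positive Jurkat cells, FACS-sorted after compound exposure, with degron abundance counted by next-generation sequencing.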

| Sequence | log2 fold change of degron read counts [1] | log2 fold change of degron read counts [2] | log2 fold change of degron read counts [3] | log2 fold change of degron read counts (compound: thalidomide) |
| --- | --- | --- | --- | --- |
| FCCDICGAFFTQKGNLLRHIKL [46F_47C_49D_50I_52G_53A_54F_55F_67L_, Q9UKT9] | -0.849 | -1.43 | -0.311 | -2.26 |
| FSCPQCGAHFTQKGNLLRHIKL [46F_47S_49P_50Q_52G_53A_54H_55F_67L_, Q9UKT9] | -1.06 | -2.04 | -0.649 | -1.51 |
| FSCSVCGHMFTQKGNLLRHIKL [46F_47S_49S_50V_52G_53H_54M_55F_67L_, Q9UKT9] | -2.17 | -2.85 | -2.33 | -2.67 |
| FHCNICGAGFTQKGNLLRHIKL [46F_47H_49N_50I_52G_53A_54G_55F_67L_, Q9UKT9] | 1.76 | 0.175 | 1.2 | -0.885 |
| FSCPICGRFFTQKGNLLRHIKL [46F_47S_49P_50I_52G_53R_54F_55F_67L_, Q9UKT9] | -0.54 | -1.4 | -0.477 | -1.17 |
| FKCEICGRDFTQKGNLLRHIKL [46F_47K_49E_50I_52G_53R_54D_55F_67L_, Q9UKT9] | -3.16 | -3.46 | -3.24 | -2.51 |
| FYCPICGRFFTQKGNLLRHIKL [46F_47Y_49P_50I_52G_53R_54F_55F_67L_, Q9UKT9] | -0.827 | -0.851 | -1 | -2.07 |
| LLCEICGFACTQKGNLLRHIKL [46L_47L_49E_50I_52G_53F_54A_55C_67L_, Q9UKT9] | 0.644 | -0.727 | 0.56 | 1.35 |
| FLCDQCGAYFTQKGNLLRHIKL [46F_47L_49D_50Q_52G_53A_54Y_55F_67L_, Q9UKT9] | -3.04 | -2.52 | -2.25 | -2.41 |
| LSCEICGFQCTQKGNLLRHIKL [46L_47S_49E_50I_52G_53F_54Q_55C_67L_, Q9UKT9] | 2.4 | 1.95 | 0.752 | 1.19 |
| LLCEICGFQCTQKGNLLRHIKL [46L_47L_49E_50I_52G_53F_54Q_55C_67L_, Q9UKT9] | 0.49 | -0.719 | 0.751 | 1.99 |
| LACEICGFQCTQKGNLLRHIKL [46L_47A_49E_50I_52G_53F_54Q_55C_67L_, Q9UKT9] | 3.16 | 2.06 | 0.631 | 0.66 |
| LYCEICGFQCTQKGNLLRHIKL [46L_47Y_49E_50I_52G_53F_54Q_55C_67L_, Q9UKT9] | 3.53 | 3.71 | 2.78 | 1.8 |
| LICEICGFQCTQKGNLLRHIKL [46L_47I_49E_50I_52G_53F_54Q_55C_67L_, Q9UKT9] | 0.761 | 2.3 | 2.38 | 3 |
| LQCEICGFQCTQKGNLLRHIKL [46L_47Q_49E_50I_52G_53F_54Q_55C_67L_, Q9UKT9] | 0.99 | 0.223 | 1.43 | 3.3 |
| LWCEICGFQCTQKGNLLRHIKL [46L_47W_49E_50I_52G_53F_54Q_55C_67L_, Q9UKT9] | 3.2 | 3.49 | 2.53 | 1.13 |
| LDCEICGFQCTQKGNLLRHIKL [46L_47D_49E_50I_52G_53F_54Q_55C_67L_, Q9UKT9] | -0.786 | -1.68 | -1.53 | -0.616 |
| LFCEICGFQCTQKGNLLRHIKL [46L_47F_49E_50I_52G_53F_54Q_55C_67L_, Q9UKT9] | 3.43 | 3.41 | 1.96 | 2.09 |
| LCCEICGFQCTQKGNLLRHIKL [46L_47C_49E_50I_52G_53F_54Q_55C_67L_, Q9UKT9] | 1.95 | 1.72 | 1.6 | 1.91 |
| LECEICGFQCTQKGNLLRHIKL [46L_47E_49E_50I_52G_53F_54Q_55C_67L_, Q9UKT9] | -0.896 | -1.36 | 0.772 | 2.01 |
| LMCEICGFQCTQKGNLLRHIKL [46L_47M_49E_50I_52G_53F_54Q_55C_67L_, Q9UKT9] | 0.286 | 0.912 | 2.55 | 2.04 |
